# Screening results from PubChem BioAssay.
# Anthrax LF prot: inhibitors of Bacillus anthracis lethal factor protease. AID 588501. multiplex microsphere protease cleavage assay, LF. P15917. 0.12% of 360,000 active. inhibition, % at 10 µM; in the data active = inhibition above about 30%; inconclusive = no clear call, values can overlap the other calls; note: plate controls were buffer without enzyme for full effect and enzyme alone for no effect
# Target sequence (P15917 whole entry, looked up): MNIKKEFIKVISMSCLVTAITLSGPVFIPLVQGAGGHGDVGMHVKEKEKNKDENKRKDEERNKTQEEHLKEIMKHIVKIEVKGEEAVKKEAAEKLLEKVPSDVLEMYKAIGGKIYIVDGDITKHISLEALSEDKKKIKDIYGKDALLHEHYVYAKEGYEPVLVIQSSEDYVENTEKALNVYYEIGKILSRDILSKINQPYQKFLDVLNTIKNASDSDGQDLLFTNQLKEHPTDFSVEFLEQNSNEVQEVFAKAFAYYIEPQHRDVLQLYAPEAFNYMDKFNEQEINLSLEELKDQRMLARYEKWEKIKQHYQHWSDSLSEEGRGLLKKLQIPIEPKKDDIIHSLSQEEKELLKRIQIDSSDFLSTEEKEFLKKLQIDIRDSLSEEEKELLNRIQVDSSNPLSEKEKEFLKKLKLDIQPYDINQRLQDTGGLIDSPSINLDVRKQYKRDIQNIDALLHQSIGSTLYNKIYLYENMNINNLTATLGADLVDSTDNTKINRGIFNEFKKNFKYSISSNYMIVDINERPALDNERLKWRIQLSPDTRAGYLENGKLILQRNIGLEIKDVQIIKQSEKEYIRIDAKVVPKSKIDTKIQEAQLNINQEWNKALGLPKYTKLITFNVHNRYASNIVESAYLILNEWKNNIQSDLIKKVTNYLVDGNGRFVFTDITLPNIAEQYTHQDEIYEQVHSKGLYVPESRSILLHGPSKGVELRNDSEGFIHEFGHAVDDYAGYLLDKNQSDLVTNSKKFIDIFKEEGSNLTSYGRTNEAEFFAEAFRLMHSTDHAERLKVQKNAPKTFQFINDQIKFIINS
# FBA Mtb inh: Mtb fructose-bisphosphate aldolase inhibition | inhibition, % at 1 µM | purified M. tuberculosis FBA, fluorescence read-out | 2.3% of 360,000 active;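 note: 0% = vehicle and 100% = reference inhibitor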
# GDH-TPI counter-1: inhibits GDH-TPI coupling enzymes, artifact for Mtb FBA screen; 1.2% of 360,000 active; AID 588335; inhibition, % at 4.8 µM; GDH-TPI coupled enzyme counterscreen, NADH absorbance; in the data active = inhibition above about 30%;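 note: 0% = DMSO wells and 100% = wells lacking the enzyme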
# BoNT-A LC inh2: BoNT A light chain protease inhibition. multiplex microsphere protease substrate cleavage, flow cytometry. inhibition, % at 10 µM. 0.17% of 360,000 active. AID 588499; in the data active = inhibition above about 30%; inconclusive = no clear call, values can overlap the other calls; note: plate controls were buffer without enzyme for full effect and enzyme alone for no effect
# BoNT-F LC inh: blocks Botulinum neurotoxin F light chain protease; Multiplex microsphere protease cleavage assay, flow cytometry; inhibition, % at 10 µM; 0.22% of 360,000 active; AID 588497; in the data active = inhibition above about 35%, passing the limit was not always enough; inconclusive = no clear call, values can overlap the other calls; note: plate controls were buffer without enzyme for full effect and enzyme alone for no effect
# Autofluor counter: flagged as autofluorescent in microsphere protease counterscreen | fluorescence intensity (test concentration not listed) | AID 624483 | 3.1% of 360,000 active | compound autofluorescence counterscreen, microsphere flow cytometry; stronger effect = higher value; in the data active = fluorescence intensity above about 16000; inconclusive = no clear call, values can overlap the other calls
# Mtb FBA inh conf: confirmation of M. tuberculosis fructose-bisphosphate aldolase inhibitors; shares compounds with FBA Mtb inh; purified M. tuberculosis FBA, fluorescence read-out; inhibition, % at 1 µM; 78% of 5,600 active; AID 651616;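 note: 0% = vehicle wells and 100% = reference inhibitor wells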
# GDH-TPI counter-2: inhibits GDH-TPI coupling enzymes, flagging Mtb FBA hits; 81% of 5,600 active; AID 652141; GDH-TPI coupled enzyme counterscreen, fluorescence; inhibition, % at 1 µM; shares compounds with FBA Mtb inh; in the data active = inhibition above about 10%
# * hit, by the source's call; ? = inconclusive; . = no result given; + = active, no number; ! = not confirmed by another sample. Most compounds without a hit are left out; they make up all but 6.7% or so of the library. Cut-off read from the data, not from the text of the source, unless noted: active = inhibition above about 27%; inactive = the rest.
SMILES,Anthrax LF prot,FBA Mtb inh,GDH-TPI counter-1,BoNT-A LC inh2,BoNT-F LC inh,Autofluor counter,Mtb FBA inh conf,GDH-TPI counter-2
CCCc1cc(=O)oc2cc(C)cc(OCC(=O)NCc3cccnc3)c12,1.5,76.3*,1.5,0.2,-0.9,5731,+,+
CCCC(=O)Nc1nnc(-c2cccc(OCC)c2)s1,1.7,11.1,5.6,0.2,19.5,4498,.,.
COC(=O)c1[nH]c2ccc(Cl)cc2c1NC(=O)Oc1ccccc1,1.7,66.2*,7.8,0.7,?,2847,8.6,-4.0
Cc1ccn(CCNC(=O)C2CCC(=O)N(CCc3ccc(Cl)cc3)C2)n1 (stereo unspecified),-4.0,-1.0,7.0,-0.5,-1.1,5476,.,.
COc1cccc2c1cc1c(=O)n(CC(=O)NCCCN3CCN(C)CC3)nc(C)n12,-2.8,101.6*,13.7,-0.6,2.7,4532,92.6*,87.9*
Cc1cc2cc(C)c3nnc(SCc4ccccn4)n3c2cc1C,-3.2,6.2,-4.0,0.5,-1.0,2520,.,.
CCOC(=O)Nc1nnc(/C=C/c2ccc(OC)cc2)s1,-0.9,33.2*,36.0*,0.3,-5.3,2639,-2.8,-7.2
CCC(=O)c1c[nH]c(C(=O)NCc2cccc(C(F)(F)F)c2)c1,-3.2,79.2*,5.1,2.0,-7.0,3692,+,+
COCC(=O)N(C)c1nnc(-c2ccccn2)s1,3.6,51.8*,5.8,0.6,?,3931,91.7*,68.9*
CCN(CCCNC(=O)CNC(=O)c1nn(-c2ccc(OC)c(OC)c2)c(=O)c2ccccc12)c1ccccc1,1.4,27.1*,3.0,-5.2,-18.1,3685,188.6*,156.0*
CN(NS(C)(=O)=O)c1c(C#N)c(C(F)(F)F)nn1C,-0.7,-1.6,2.5,-0.4,-4.9,5167,.,.
COC(CNC(=O)c1ccc2nc3ccccc3c(=O)n2c1)OC,7.9,61.0*,18.0,-4.3,-10.2,3600,+,+
O=C(COC(=O)c1n[nH]c(=O)c2ccccc12)Nc1cccc(S(=O)(=O)N2CCOCC2)c1,-1.0,-3.8,-1.6,-2.0,2.9,7128,.,.
O=C(O)C(Oc1ccc2c3c(c(=O)oc2c1)CCC3)c1ccccc1 (stereo unspecified),-9.3,69.2*,22.0,-0.3,?,4009,3.5,-4.6
CCCCn1nc2cc(C(=O)NCC3CC3)ccc2c1OCC,5.1,87.7*,6.9,-0.3,-3.0,3949,144.1*,116.0*
COc1ccc(-c2nc3ccc(C)cn3c2Cc2cccc(F)c2)cc1OC,-8.0,59.5*,.,0.8,-0.7,5431,66.4*,65.4*
O=C(N/N=C/C(Br)=C/c1ccccc1)c1ccc([N+](=O)[O-])cc1,0.9,-0.5,10.3,2.1,2.7,5409,.,.
CN1OC[C@@H]2C(=O)N3CCc4c([nH]c5ccccc45)[C@@H]3C[C@@H]21,-0.8,37.7*,-8.1,1.6,-1.6,4727,+,191.6*
COc1ccccc1NS(=O)(=O)c1cccc(C(=O)NCC(c2ccco2)N2CCCC2)c1 (stereo unspecified),-1.8,0.7,1.1,-1.2,-6.2,6739,.,.
N#Cc1c(-c2cccs2)cc(-c2cccnc2)nc1N,.,87.5*,9.1,.,.,.,102.3*,80.8*
Cc1ccc(NC(=O)COc2ccc3oc4c(c3c2)CCCC4)nc1,-1.9,0.0,8.2,-0.8,-7.3,3797,.,.
COc1ccc2nc(C)cc(Nc3ccc(C)cc3)c2c1,7.7,-0.8,11.4,-1.9,?,3745,.,.
CCCCn1nc(C(=O)NCC(=O)Nc2c(C)cccc2C)c2ccccc2c1=O,3.6,3.8,-0.9,0.1,-1.6,3675,.,.
COc1cc(OC)cc(-c2c(-c3ccc(F)cc3)c3cc(-c4cccc5[nH]ccc45)ccc3n2C)c1,0.3,47.8*,28.6,0.8,7.7,2788,5.1,-8.5
CCNc1ccccc1C(=O)O,-7.3,77.7*,2.9,-0.6,0.1,5789,-5.3,-6.6
SMILES,Anthrax LF prot,FBA Mtb inh,GDH-TPI counter-1,BoNT-A LC inh2,BoNT-F LC inh,Autofluor counter,Mtb FBA inh conf,GDH-TPI counter-2
CCN1CCSc2ccc(C(=O)NCc3ccccc3Br)cc21,-11.7,59.2*,14.8,-0.2,-5.9,4059,0.8,-1.9
c1ccc2[nH]c(-c3ccnc4ccccc34)nc2c1,-0.4,45.2*,25.1,0.0,-5.0,17421*!,119.0*,86.8*
Nc1nc(N)c2cc(Sc3cccc(C(F)(F)F)c3)ccc2n1,-7.8,51.5*,6.7,-0.3,-8.6,3975,+,176.8*
CN1CCN(C(=O)COc2ccc3ccccc3c2Br)CC1,0.0,2.1,-0.4,-0.9,-9.4,10068,.,.
CN(C)c1ncc(S(=O)(=O)c2ccc(Cl)cc2)c(-c2ccc(Cl)cc2Cl)n1,9.3,3.9,8.0,0.1,-2.1,10495,.,.
COC(=O)c1sc(NC(=O)/C=C/c2ccc(C)cc2)nc1C,0.4,1.2,-3.3,-0.6,2.0,2499,.,.
Cc1ccccc1SC1CCN(C(=O)C2CCC(=O)N(C3CC3)C2)CC1 (stereo unspecified),-0.1,-3.7,-1.7,-1.2,-1.1,5643,.,.
COC(=O)CSc1nc(N)c(C#N)c(CC(C)C)c1C#N,1.4,3.9,20.6,0.3,9.0,2169,.,.
CCOC(=O)Nc1nnc(-c2ccc(OC)cc2)s1,1.0,51.9*,7.8,-0.3,-9.6,7827,158.4*,121.0*
O=C(c1cc(-c2ccco2)nc2ccccc12)N1CCN(Cc2ccccc2)CC1,4.9,49.7*,0.0,0.2,-1.7,3479,137.8*,147.7*
CCOc1cccc(/C=N/N=C/c2cccc(OCC)c2O)c1O,-2.4,4.3,7.8,-1.7,-7.2,2959,.,.
O=C(CSc1ccccc1)Nc1ccc(-c2nc3ccccc3[nH]2)cc1,-1.8,-0.1,9.0,0.0,-2.6,2366,.,.
CCc1nnc(NC(=O)CSc2nc(C)c3c(c2C#N)CCCC3)s1,-1.4,55.6*,8.1,0.0,-4.7,10128,4.0,0.7
C[C@@H]1CN([C@H](C)CO)C(=O)CCCn2nncc2CO[C@H]1CN(C)C(=O)CCC(F)(F)F,-10.3,1.3,5.7,-0.3,3.1,2857,.,.
COc1ccc(CCNC(=O)COC(=O)c2ccccc2NCCO)cc1OC,-2.4,91.0*,5.0,6.5,0.6,4390,128.2*,77.6*
O=[N+]([O-])c1cccc2nc(-c3ccccc3)c(-c3ccccc3)nc12,5.8,-2.8,13.9,-1.8,23.3,3002,.,.
COCCCNC(=S)NCCCNc1nc2cc(C)cc(C)c2cc1C#N,-0.2,47.3*,0.0,2.8,0.5,4966,6.1,-7.1
N#Cc1c(-c2ccc(F)cc2)cc(-c2cccnc2)nc1N,-0.3,24.3,-17.3,0.9,7.9,10777,.,.
Cc1c(C(=O)NCc2ccccc2)oc2c1C(=O)CCC2,-0.7,0.9,6.0,0.1,6.1,2612,.,.
